Source: PubChem BioAssay (NCI)
About 83,000 compounds went through this panel and 20% of them were active in at least one assay; those are over-represented in the sample as a whole.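 96-well plates, one dose, 48 hours. Percent growth reported; active if below 10.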 A number with no mark means an inactive call. Calls of active or inactive are those of the source.

Experiments:
Assay in all cases: NCI-60 one-dose screen, 48 h (100 = growth as untreated, 0 = no growth, -100 = all killed)
Conditions in all cases: 10 µM unless noted
[1] = system: DU-145 prostate
[2] = system: K-562 leukemia
[3] = system: MALME-3M melanoma
[4] = system: MDA-MB-231 breast
[5] = system: RXF 393 renal
[6] = system: SF-268 CNS
[7] = system: SF-295 CNS
[8] = system: SF-539 CNS
[9] = system: UACC-257 melanoma
[10] = system: M14 melanoma
[11] = system: HCT-15 colon
[12] = system: HT29 colon
[13] = system: SNB-75 CNS
[14] = system: SNB-19 CNS
[15] = system: U251 CNS
[16] = system: PC-3 prostate
[17] = system: SK-MEL-5 melanoma
[18] = system: UACC-62 melanoma
[19] = system: LOX IMVI melanoma
[20] = system: SK-MEL-28 melanoma

| SMILES | growth [1] | growth [2] | growth [3] | growth [4] | growth [5] | growth [6] | growth [7] | growth [8] | growth [9] | growth [10] | growth [11] | growth [12] | growth [13] | growth [14] | growth [15] | growth [16] | growth [17] | growth [18] | growth [19] | growth [20] |
| --- | --- | --- | --- | --- | --- | --- | --- | --- | --- | --- | --- | --- | --- | --- | --- | --- | --- | --- | --- | --- |
| CC(=O)c1cc(C(=O)c2ccc3c(c2)Sc2ccccc2N3)c2c(C)cccn12 | 13.9% | 7.8% (active) | 62.3% | 19.7% | -7.81% (active) | 28.4% | 4.09% (active) | -28.4% (active) | 77% | 16.9% | 15.8% | 12% | 24.3% | 33.8% | 13.6% | 26.8% | 8.21% (active) | 26.3% | 14.1% | 62.5% |
| CCOC(=O)C1=C(C)NC(SCc2nnc(-c3ccc(Cl)cc3)o2)=NC1c1ccc(Br)cc1 (centres undefined) | 84.3% | 60.7% | 83.1% | 59.8% | 75% | 86.6% | 73.6% | 88.7% | 73% | 74% | 65.1% | 78.7% | 67.7% | 72% | 65.7% | 48.8% | 51.4% | 55.3% | 75% | 81.3% |
| COc1cccc(Cn2c(-c3nonc3NC(C)=O)nc3ccccc32)c1 | 13.8% | 13.9% | 42.3% | 46.1% | -17% (active) | 59.5% | 15% | 36.7% | 52.7% | 14.1% | 34.9% | 21.5% | 10.1% | 71.3% | 27.1% | 21.4% | 28.4% | 45.2% | 50.2% | 57.3% |
| CCSc1ccc([C@@H]2[C@@H](O)C(=O)N2c2cc(OC)c(OC)c(OC)c2)cc1 | 12.5% | 7.65% (active) | 71% | 23.6% | 35.9% | 31.4% | 18.1% | 1.7% (active) | 66.5% | 10.4% | 14.1% | 9.27% (active) | 85.8% | 35.5% | 21% | 28.1% | 0.317% (active) | 40.4% | 25.9% | 71% |
| [Ag].[Ag].[NH-]S(=O)(=O)c1ccc(N=Nc2cc(N=Nc3ccc(S([NH-])(=O)=O)cc3)c3c(NC(=O)C(Cl)Cl)cccc3c2OC(=O)C(Cl)Cl)cc1.[c-]1nccs1.[c-]1nccs1 | 70.1% | 83.8% | 67.4% | 49.5% | 71.5% | 78.6% | 81.6% | 95.7% | 82.4% | 97.4% | 79% | 76.2% | 51.3% | 80.7% | 75.2% | 48.2% | 35.6% | 91.8% | 78.7% | 89.1% |
| O=C(Nc1ccc2[nH]c3ccccc3c2c1)c1ccccc1Cl | 75% | 10% (active) | 35.3% | 40.3% | 26.5% | 63% | 10.7% | 51.7% | 83.1% | 26.2% | 31.7% | 1.78% (active) | 59.1% | 82.9% | 32.6% | 54.1% | 30.3% | 56.4% | 33.9% | 57.8% |
| CN(C)CCOc1nc2c3cccnc3cc(-c3cccc(Cl)c3)c2c2ncccc12 | 14.3% | -21% (active) | -90.4% (active) | -11.5% (active) | -87.4% (active) | 27.4% | 27.9% | 36.3% | -57.5% (active) | -82.1% (active) | -10.9% (active) | 1.5% (active) | 38.2% | 26.4% | 11.2% | 22.4% | 1.23% (active) | -75.6% (active) | -94.5% (active) | -81.6% (active) |
| CCCc1n(Cc2ccc3ccccc3n2)cc[n+]1Cc1ccc2ccccc2n1 | 51.2% | 12.8% | 12.5% | 17.8% | 48.7% | 27.8% | 59.9% | 31.2% | -11.5% (active) | 37.2% | 95.7% | 16.8% | 19.5% | 19.1% | 20.6% | 24.8% | -49% (active) | 1.66% (active) | 18% | 19.3% |
| COc1ccc(/C(=C\c2cc(OC)c(OC)c(OC)c2)C(=O)N2CCN(c3ccccc3)CC2)cc1O | 115% | 104% | 104% | 95.1% | 98.2% | 101% | 96.2% | 92.1% | 93.1% | 105% | 97.2% | 101% | 77.4% | 97.6% | 96.3% | 84.4% | 97.1% | 88.4% | 94% | 105% |
| c1ccc2c(Cc3csc4ccccc34)csc2c1 | 110% | 23.8% | 81.9% | 94.9% | 83.6% | 104% | 69.2% | 91.4% | 93.5% | 67.7% | 76.1% | 76.2% | 66.9% | 90.4% | 81.9% | 85.2% | 91% | – | 84.3% | 82.9% |
| NC(=O)Nc1ccc2ncnc(Nc3cccc(O)c3)c2c1 | 90.4% | 103% | 121% | 104% | 111% | 85.4% | 98.1% | 109% | 99.8% | 102% | 108% | 106% | 102% | 93.1% | 87.9% | 102% | 101% | 105% | 101% | 114% |
| Cc1n(Cc2ccc3ccccc3n2)cc[n+]1Cc1ccc2ccccc2n1 | 94.6% | 36.2% | 55.9% | 97.3% | 86.8% | 73.5% | 87.7% | 67.9% | 42.6% | 86.9% | 100% | 62% | 65.8% | 54% | 58.8% | 55.8% | 59% | – | 81.9% | 72% |
| COc1cccc(OCC(O)CN2CCN(c3ccccc3)CC2)c1 (centres undefined) | 116% | 92.4% | 145% | 108% | 163% | 106% | 113% | 100% | 134% | 104% | 117% | 103% | 96.5% | 105% | 108% | 109% | 108% | 94.3% | 104% | 81.4% |
| COc1cc(CN2CCO[C@H](COc3cccc(F)c3)C2)ccc1Cl | 41.5% | 21.1% | 63.8% | 33.2% | 79.3% | 48.2% | 28% | 59.5% | 19.2% | 39.1% | 26.3% | 42.6% | 45% | 29.8% | 27.5% | 27.8% | – | 44.7% | 50.7% | – |
| CCN1CCN(Cc2ccc(NC(=O)c3nc4ccc5[nH]ncc5c4c4c3CCCC4)cc2C(F)(F)F)CC1 | -57.8% (active) | -44.5% (active) | -79.3% (active) | -72.1% (active) | -87.4% (active) | 27.4% | -54.2% (active) | -93.7% (active) | -63.9% (active) | -75.4% (active) | -47.8% (active) | -74.3% (active) | 80.8% | 13.9% | -85.7% (active) | 19.8% | -75.3% (active) | – | -94.6% (active) | – |
| Cc1nc2ccc(Nc3nc(NCCN4CCOCC4)nc(Nc4ccc(F)cc4)n3)cc2n1Cc1ccccc1 | 59.2% | 3.04% (active) | -41.7% (active) | 33.3% | 12% | 62.1% | -36.8% (active) | 29.8% | -65.3% (active) | -38.8% (active) | -0.585% (active) | -33.6% (active) | 50.6% | 78.7% | 28.7% | 71.5% | 14.2% | -24.8% (active) | 5.7% (active) | -67.2% (active) |
